Laboratory results: PubChem BioAssay (EPA / NIEHS)
Records with an inconclusive call do not appear. Calls of active or inactive are those of the source. How the source made its calls: active means hit-call score of the fitted dose curve at least 0.9, where 1 is the maximum; inconclusive means response in the unintended direction; inactive means score below 0.9.

biological target: Sodium channel protein type 1 subunit alpha (Rattus norvegicus) (UniProt P04774); experiment: NVS_IC_rNaCh_site2: NovaScreen (NVS) Ion Channel Assay for rat Sodium Channel, Site 2 (NaCh) (AID 2283322);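 further: hit means loss of radioligand binding signal relative to DMSO so AC50 marks displacement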
Procedure, shortened: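 Membranes: rat forebrain. Format: competitive radioligand displacement, filter separation, scintillation readout, 1 h exposure. Primary screen in duplicate at 25 uM; actives retested in concentration series.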

SMILES	AC50	outcome
CC[C@H](C)[C@H]1O[C@]2(C=C[C@@H]1C)C[C@@H]1C[C@@H](C/C=C(\C)[C@@H](O[C@H]3C[C@H](OC)[C@@H](O[C@H]4C[C@H](OC)[C@@H](NC)[C@H](C)O4)[C@H](C)O3)[C@@H](C)/C=C/C=C3\CO[C@@H]4[C@H](O)C(C)=C[C@@H](C(=O)O1)[C@]34O)O2	16.6 µM (active)	
CCC(=O)Nc1ccc(Cl)c(Cl)c1		inactive
CC(C1CC1)C(O)(Cn1cncn1)c1ccc(Cl)cc1 (configuration not stated)		inactive
C[Si](Cn1cncn1)(c1ccc(F)cc1)c1ccc(F)cc1	18.1 µM (active)	
CCCOCC(=Nc1ccc(Cl)cc1C(F)(F)F)n1ccnc1		inactive
Nc1c(Cl)cc([N+](=O)[O-])cc1Cl		inactive
CSc1nc(NC(C)C)nc(NC(C)C)n1	11.9 µM (active)	
Cc1cc(C2CC2)nc(Nc2ccccc2)n1	9.68 µM (active)	
FC(F)C(F)(F)OCC(Cn1cncn1)c1ccc(Cl)cc1Cl (configuration not stated)	25 µM (active)	

biological target: bovine Gamma-Aminobutyric Acid Type A Receptor BDZ, alpha 5 site (GABARa5), GABRA5 (gene 523515) (UniProt Q08E50); experiment: NVS_LGIC_bGABARa5: NovaScreen (NVS) Ligand-Gated Ion Channel Assay for bovine Gamma-Aminobutyric Acid Type A Receptor BDZ, alpha 5 site (GABARa5) (AID 2283323)
Description: NVS_LGIC_bGABARa5 is a biochemical, single-readout assay that uses extracted gene-proteins from Bovine hippocampal membranes in a tissue-based cell-free assay. Measurements were taken 1 hour after chemical dosing in a 48-well plate.NVS_LGIC_bGABARa5 is one of one assay component(s) measured or calculated from the NVS_LGIC_bGABARa5 assay. It is designed to make measurements of radioligand binding, a form of binding reporter, as detected with scintillation counting signals by Filter-based radiodetection technology.Data from the assay component NVS_LGIC_bGABARa5 was analyzed into 1 assay endpoint. This assay endpoint, NVS_LGIC_bGABARa5, was analyzed in the positive analysis fitting direction relative to DMSO as the negative control and baseline of activity. Using a type of binding reporter, loss-of-signal activity can be used to understand changes in the binding as they relate to the gene GABRA5. Furthermore, this assay endpoint can be referred to as a primary readout, because the performed assay has only produced 1 assay endpoint. To generalize the intended target to other relatable targets, this assay endpoint is annotated to the ion channel intended target family, where the subfamily is ligand-gated ion channel.
Binding assays used specific radioligands (tritiated, iodinated) with non-radioactive competitive displacement ligands in agonist or antagonist protocols (as indicated) and various reference compounds and inhibitors to titrate specific binding to receptors and transporters. Most enzyme assays (CYPs, kinases, phosphatases, proteases, HDACs) used recombinant protein and specific substrates (fluorescence mostly, some colorimetric and radioactive) and inhibitors, followed by a biochemical separation of substrate and product. All assays for the biochemical HTS were initially run in duplicate at a single concentration (10 uM for CYP450 assays and 25 uM for all others). Assay-chemical combinations meeting a pre-defined threshold (e.g., 30% inhibition and other criteria defined below) were then run in singleton concentration-response format with maximum concentration of 20 uM for CYPs and 50 uM for all others. Each assay was run with positive and negative controls, and concurrent controls on every plate. The follow-up (secondary) screen tested active chemical-pairs in concentration series, as well as a few additional assays not tested in the primary screen, some selected negative inactives, and several cases re-run in the concentration series for confirmatory purposes.

Chain of bovine Gamma-Aminobutyric Acid Type A Receptor BDZ, alpha 5 site (GABARa5), GABRA5 (gene 523515) (Q08E50 whole entry, looked up): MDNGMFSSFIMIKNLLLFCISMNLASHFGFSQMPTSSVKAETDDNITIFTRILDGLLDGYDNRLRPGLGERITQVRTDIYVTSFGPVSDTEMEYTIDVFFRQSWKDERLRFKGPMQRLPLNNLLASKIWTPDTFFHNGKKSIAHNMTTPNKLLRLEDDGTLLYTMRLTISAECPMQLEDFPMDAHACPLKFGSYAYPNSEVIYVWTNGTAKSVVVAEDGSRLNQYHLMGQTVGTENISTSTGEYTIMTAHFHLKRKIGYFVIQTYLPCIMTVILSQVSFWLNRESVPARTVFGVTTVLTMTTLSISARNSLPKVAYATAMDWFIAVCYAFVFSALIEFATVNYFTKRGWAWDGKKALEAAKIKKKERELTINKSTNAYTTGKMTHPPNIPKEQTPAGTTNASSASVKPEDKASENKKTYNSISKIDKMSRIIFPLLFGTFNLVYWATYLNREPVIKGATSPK

SMILES	AC50	outcome
CC[C@H](C)[C@H]1O[C@]2(C=C[C@@H]1C)C[C@@H]1C[C@@H](C/C=C(\C)[C@@H](O[C@H]3C[C@H](OC)[C@@H](O[C@H]4C[C@H](OC)[C@@H](NC)[C@H](C)O4)[C@H](C)O3)[C@@H](C)/C=C/C=C3\CO[C@@H]4[C@H](O)C(C)=C[C@@H](C(=O)O1)[C@]34O)O2	1.56 µM (active)	
O=[N+]([O-])c1cc(C(F)(F)F)c(Cl)c([N+](=O)[O-])c1Nc1ncc(C(F)(F)F)cc1Cl		inactive
CCCCOC(=O)c1ccccc1C(=O)O		inactive
CC1=NNC(=O)N(/N=C/c2cccnc2)C1		inactive

biological target: rat Glutamate, AMPA Site (AMPA), Gria1 (gene 50592) (UniProt P19490); experiment: NVS_LGIC_rAMPA: NovaScreen (NVS) Ligand-Gated Ion Channel Assay for rat Glutamate, AMPA Site (AMPA) (AID 2283324)
Procedure, shortened: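 Rat forebrain membranes; radioligand binding read 1 h after dosing by filtration and scintillation counting. Duplicate single-point screen at 25 uM, then concentration-response to 50 uM for threshold hits (e.g. 30% inhibition); loss of signal vs DMSO.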

Chain of rat Glutamate, AMPA Site (AMPA), Gria1 (gene 50592) (P19490 whole entry, looked up): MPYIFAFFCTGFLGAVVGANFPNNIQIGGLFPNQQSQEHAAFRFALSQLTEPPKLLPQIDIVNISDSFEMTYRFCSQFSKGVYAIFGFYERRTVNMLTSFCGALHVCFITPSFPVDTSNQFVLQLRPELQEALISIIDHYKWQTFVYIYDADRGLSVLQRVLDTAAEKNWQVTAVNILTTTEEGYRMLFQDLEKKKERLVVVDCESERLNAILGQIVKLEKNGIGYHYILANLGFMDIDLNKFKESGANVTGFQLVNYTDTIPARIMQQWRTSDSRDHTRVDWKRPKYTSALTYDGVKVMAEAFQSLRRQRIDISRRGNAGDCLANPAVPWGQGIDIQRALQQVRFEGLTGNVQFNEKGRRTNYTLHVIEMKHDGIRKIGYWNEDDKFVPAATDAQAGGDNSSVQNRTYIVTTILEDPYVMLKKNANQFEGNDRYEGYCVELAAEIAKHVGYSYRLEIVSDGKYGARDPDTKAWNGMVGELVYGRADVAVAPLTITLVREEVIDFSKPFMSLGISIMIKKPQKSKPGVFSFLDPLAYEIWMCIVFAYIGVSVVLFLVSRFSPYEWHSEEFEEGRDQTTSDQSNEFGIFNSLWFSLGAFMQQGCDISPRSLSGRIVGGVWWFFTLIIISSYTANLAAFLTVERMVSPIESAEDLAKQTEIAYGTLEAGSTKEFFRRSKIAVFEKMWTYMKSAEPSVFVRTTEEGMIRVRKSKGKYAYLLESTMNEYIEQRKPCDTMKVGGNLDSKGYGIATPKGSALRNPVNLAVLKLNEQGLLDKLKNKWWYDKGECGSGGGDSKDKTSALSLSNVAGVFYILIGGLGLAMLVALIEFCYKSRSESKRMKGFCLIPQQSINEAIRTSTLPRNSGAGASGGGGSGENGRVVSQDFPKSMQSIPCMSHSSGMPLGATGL

SMILES	outcome
CN(C)[C@@H]1C(=O)C(C(N)=O)=C(O)[C@@]2(O)C(=O)C3=C(O)c4c(O)cccc4[C@@](C)(O)[C@H]3[C@H](O)[C@@H]12	inactive
S=C1NCCN1	inactive
CON=C(C(=O)OC)c1ccccc1CON=C(C)c1cccc(C(F)(F)F)c1	inactive
CC(C)=CC1C(C(=O)OCN2C(=O)C3=C(CCCC3)C2=O)C1(C)C (configuration not stated)	inactive
